According to PubChem BioAssay (NCI):
This is part of a sample that, as a whole, favours compounds with a hit. Of some 79,000 tested, about 15% had one in any assay. Values without a mark were called inactive. Cut-off read from the data, not from the text of the source: active = growth inhibition above about 70%; inactive = the rest.

Assay: NCI Yeast Anticancer Drug Screen. Data for the mec2-1 strain (AID 157)
Conditions: S. cerevisiae mec2-1 strain, at 50.0 µM, hits give high values
In short: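 Mutant yeast (mec2-1) grown with compound; growth inhibition relative to vehicle control reported.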

Structure (SMILES) | growth inhibition [%]
CN(c1ccccc1Cl)S(C)(=O)=O | -42.6
C=CC(COC(=O)C(C)(C)OC(C)=O)c1ccc(OC(=O)C(C)C)c(OC)c1 (stereo not given) | -2.75
O=C1CC(c2ccccc2)NCCCCN2CC(CN1)C(C(O)c1ccccc1)C2=O (stereo not given) | -34.8
Cc1nc(-[n+]2nc(-c3ccccc3)nn2-c2ccccc2)sc1C | -15.2
COC(=O)c1cc(C#N)[nH]c1-c1ccsc1 | -8
O=Cc1ccc2c(c1Cl)C(=O)c1ccccc1C2=O | 43.2
N/N=C(\C(=O)Nc1ccc([N+](=O)[O-])cc1)C(C1=Nc2cc([N+](=O)[O-])ccc2NC1)[N+](=O)[O-] (stereo not given) | 11.7
NC(CCC(=O)OCc1ccccc1)C(=O)OCc1ccccc1 (stereo not given) | -14.3
CC(=O)NS(=O)(=O)c1ccc2sc(C)nc2c1 | -22.6
Cc1cc(S(=O)(=O)O)c(NC(=O)c2oc3cc(O)ccc3c(=O)c2C)cc1Cl | -22.9
COc1cccc(/C=C/C(=O)c2ccc(Cl)cc2)c1OC | 30.1
COc1cc([C@H]2OC[C@@H]3C(c4cc(OC)c5c(c4)OCO5)OC[C@H]23)cc(OC)c1OC (stereo not given in full) | -34.6
COc1cc2c3cc1Oc1c(OC)c(OC)cc4c1C(Cc1ccc(O)c(c1)-c1cc(ccc1OC)CC3N(C)CC2)N(C)CC4 (stereo not given) | -6.75
COc1ccc(OC)c(N(CN2C(=O)CCC2C(=O)O)C(C)=O)c1 (stereo not given) | 10.2
O=C(O)c1cn(C2CC2)c2cc(N3CCNCC3)c(F)cc2c1=O | -6.4
